According to PubChem BioAssay (NCATS):
Inconclusive results are not listed. Activity calls are given as the source filed them. Unless noted, the call rests on the fitted dose curve; in most records, active means well fitted curve in the direction sought with a large enough effect; inconclusive means small, poorly fitted or top-dose-only effect, or another doubt; inactive means no such curve, though single readings can be large; an effect the other way counts as inactive or inconclusive.

Experiments:
[1] = molecular target: Alpha-galactosidase (Coffea arabica) (UniProt Q42656); assay: Counterscreen for Glucocerebrosidase Inhibitors: qHTS Assay for Coffee Bean alpha-Galactosidase at pH 4.5 (AID 957); further: series mostly up to about 77 µM
In short: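 Enzyme is added first (2 nM final), then compounds titrated from 0.7 nM to 77 uM, then 80 uM 4-methylumbelliferyl alpha-D-galactopyranoside; after 20 min at room temperature a pH 10 NaOH/glycine stop precedes fluorescence reading at 365/440 nm.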

[2] = molecular target: Alpha-galactosidase (Coffea arabica) (UniProt Q42656); assay: Counterscreen for Glucocerebrosidase Inhibitors: qHTS Assay for Coffee Bean alpha-Galactosidase at pH 5.9 (AID 998)
In short: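 Fluorogenic 4-MU substrate hydrolysis, 80 uM substrate and 2 nM coffee bean alpha-galactosidase, pH 5.9 citrate buffer, 20 min at room temperature, then NaOH/glycine stop. Titration 0.7 nM–77 uM, normalized to no-enzyme and enzyme controls, AC50 via Hill equation.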

[3] = Validation screen for inhibitors of Lassa infection (AID 463096; calls by dose curve; further: potency means the concentration at half of the fitted maximal effect)
[4] = Inducers of the Endoplasmic Reticulum Stress Response (ERSR) in human glioma: Validation (AID 504836)
In short: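 ERSR induction read as luciferase luminescence (Bright-Glo, 10 min at room temperature) in stably transfected human U87-MG glioma cells exposed to compounds for 16 h, using GRP78 as sensor.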

[5] = qHTS for Inhibitors of the Functional Ribonucleoprotein Complex (vRNP) of Lassa (LASV) Arenavirus: LASV Primary Screen - GLuc reporter signal (AID 1347082; calls by dose curve; tested in HEK293 reporter line; further: series mostly up to about 57 µM; nearly all actives have a fitted effect of over 60% in size)
[6] = qHTS for Inhibitors of the Functional Ribonucleoprotein Complex (vRNP) of Lassa (LASV) Arenavirus: Viability assay - alamar blue signal for LASV Primary Screen (AID 1347083; calls by dose curve; tested in HEK293 reporter line; further: series mostly up to about 57 µM; nearly all actives have a fitted effect of over 80% in size)
[7] = qHTS for Inhibitors of the Functional Ribonucleoprotein Complex (vRNP) of Lymphocytic Choriomeningitis Arenaviruses (LCMV): Viability assay - alamar blue signal for LCMV Primary Screen (AID 1347085; calls by dose curve; tested in HEK293 reporter line; further: series mostly up to about 57 µM; nearly all actives have a fitted effect of over 80% in size)
[8] = molecular target: Nucleoprotein (Lymphocytic choriomeningitis virus (strain Armstrong)) (UniProt P09992); assay: qHTS for Inhibitors of the Functional Ribonucleoprotein Complex (vRNP) of Lymphocytic Choriomeningitis Arenaviruses (LCMV): LCMV Primary Screen - GLuc reporter signal (AID 1347086; calls by dose curve; further: series mostly up to about 57 µM; nearly all actives have a fitted effect of over 70% in size)

Measured: Potency

Chain of Nucleoprotein (Lymphocytic choriomeningitis virus (strain Armstrong)) (P09992 whole entry, looked up): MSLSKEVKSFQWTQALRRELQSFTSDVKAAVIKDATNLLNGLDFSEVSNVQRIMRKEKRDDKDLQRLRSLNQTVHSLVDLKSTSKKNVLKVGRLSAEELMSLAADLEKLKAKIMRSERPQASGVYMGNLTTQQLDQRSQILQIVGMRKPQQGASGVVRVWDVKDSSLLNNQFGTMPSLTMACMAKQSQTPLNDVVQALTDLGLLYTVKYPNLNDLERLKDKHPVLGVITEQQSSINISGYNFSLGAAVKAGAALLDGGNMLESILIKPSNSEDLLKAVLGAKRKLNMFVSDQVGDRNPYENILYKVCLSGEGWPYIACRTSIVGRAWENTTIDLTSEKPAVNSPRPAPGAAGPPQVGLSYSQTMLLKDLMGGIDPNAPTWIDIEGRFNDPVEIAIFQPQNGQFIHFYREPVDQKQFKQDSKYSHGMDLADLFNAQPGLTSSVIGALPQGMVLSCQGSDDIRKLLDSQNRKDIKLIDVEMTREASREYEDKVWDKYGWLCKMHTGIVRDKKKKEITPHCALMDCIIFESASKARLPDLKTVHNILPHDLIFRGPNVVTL
Chain of Alpha-galactosidase (Coffea arabica) (Q42656 whole entry, looked up): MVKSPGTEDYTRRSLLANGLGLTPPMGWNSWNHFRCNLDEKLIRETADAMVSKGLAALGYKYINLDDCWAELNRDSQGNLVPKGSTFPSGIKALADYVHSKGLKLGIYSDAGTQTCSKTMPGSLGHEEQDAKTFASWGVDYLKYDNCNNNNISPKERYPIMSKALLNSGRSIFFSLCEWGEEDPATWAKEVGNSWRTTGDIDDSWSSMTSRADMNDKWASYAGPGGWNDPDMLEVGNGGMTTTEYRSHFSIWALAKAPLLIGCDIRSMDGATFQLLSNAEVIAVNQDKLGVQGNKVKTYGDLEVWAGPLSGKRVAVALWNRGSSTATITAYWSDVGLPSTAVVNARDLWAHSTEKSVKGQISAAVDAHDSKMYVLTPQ

NCCCNCCCCNCCCN
inactive: all assays above

CNCCNS(=O)(=O)c1cccc2cnccc12
inactive: all assays above

CN(C)c1nc(N)c(C(=O)N=C(N)N)nc1Cl
inactive: all assays above

O=C(N[C@@H](Cc1ccccc1)C(=O)CCl)OCc1ccccc1
active: [3] 6.31 µM
inactive: all other assays above

[Li+]
inactive: all assays above

O=C(O)c1ccccc1Nc1ccccc1
inactive: all assays above

COc1cc(CNC(=O)CCCCCCC(C)C)ccc1O
inactive: all assays above

Nc1c(S(=O)(=O)O)cc(Nc2ccc(Nc3nc(Cl)nc(Nc4ccc(S(=O)(=O)O)cc4)n3)c(S(=O)(=O)O)c2)c2c1C(=O)c1ccccc1C2=O
inactive: all assays above

CCCCCCC/C=C\CCCCCCCCC(=O)O
inactive: all assays above

Clc1ccc(N2CCN(Cc3c[nH]c4ncccc34)CC2)cc1
inactive: all assays above

Cc1cccc(C(=O)NCN2CCN(c3ccccc3C#N)CC2)c1
inactive: all assays above

N=C(N)c1ccc(N)cc1
inactive: all assays above

O=C(O)/C(=C/c1c(C(=O)O)[nH]c2cc(Cl)cc(Cl)c12)c1ccccc1
inactive: all assays above

CCSC(=N)N
inactive: all assays above

C[N+](C)(C)CC=O
inactive: all assays above

Ic1ccc(N2CCN(Cc3c[nH]c4ncccc34)CC2)cc1
inactive: all assays above

O=c1onc2cnc3ccccc3n12
inactive: all assays above

N=c1c[n+](N2CCOCC2)[n-]o1
inactive: all assays above

O=C(O)c1cc(=O)c2ccccc2[nH]1
inactive: all assays above

Cn1c(=O)c2[nH]c(-c3ccc(S(=O)(=O)O)cc3)nc2n(C)c1=O
inactive: all assays above

N=C(N)SCCN
not listed: [2]
inactive: all other assays above

N=C(N)SCCc1cnc[nH]1
not listed: [2]
inactive: all other assays above

O=C(O)c1cccnc1C(=O)O
not listed: [2]
inactive: all other assays above

CCCCCCCC/C=C\CCCCCCCC(=O)NCCO
inactive: all assays above

COc1cc2c(CCNC(C)=O)c[nH]c2cc1O
inactive: all assays above

Nc1ccc(N2C(=O)c3ccccc3C2=O)c(Cl)c1
inactive: all assays above

Cn1c(=O)c2[nH]c(C3CCCC3)nc2n(C)c1=O
inactive: all assays above
